uPA surface inh: qHTS for Inhibitors of Cell Surface uPA Generation. actives 0.31% (n = 330,000). cell surface uPA generation assay, qHTS. AID 540303, 2011. Potency, µM (series often up to 38.3 µM), for inactives: at the top dose activity change, negative = inhibition, usual class: inhibitors; active means well fitted inhibition curve with a large enough effect; inconclusive means small, poorly fitted or top-dose-only effect; inactive means no such curve, though single readings can be large or run the other way; tested in mouse RAW 264.7 cells; further: potency means the concentration at half of the fitted maximal effect; on the % scale 0 is the no-effect control and ±100 the full control effect; nearly all actives have a fitted effect of over 55% in size
GALK inh: qHTS Assay for Inhibitors of Human Galactokinase (GALK); AID 1868, 2009; actives 0.007% (n = 270,000); P51570; Purified GALK, Kinase-Glo residual ATP luminescence; Potency, µM (titrated, usually from 57.5 µM), without a hit: at the top dose activity change, negative = inhibition, hits mostly inhibitors; further: potency means the concentration at half of the fitted maximal effect; on the % scale 0 is the no-effect control and ±100 the full control effect
Target sequence (P51570 whole entry, looked up): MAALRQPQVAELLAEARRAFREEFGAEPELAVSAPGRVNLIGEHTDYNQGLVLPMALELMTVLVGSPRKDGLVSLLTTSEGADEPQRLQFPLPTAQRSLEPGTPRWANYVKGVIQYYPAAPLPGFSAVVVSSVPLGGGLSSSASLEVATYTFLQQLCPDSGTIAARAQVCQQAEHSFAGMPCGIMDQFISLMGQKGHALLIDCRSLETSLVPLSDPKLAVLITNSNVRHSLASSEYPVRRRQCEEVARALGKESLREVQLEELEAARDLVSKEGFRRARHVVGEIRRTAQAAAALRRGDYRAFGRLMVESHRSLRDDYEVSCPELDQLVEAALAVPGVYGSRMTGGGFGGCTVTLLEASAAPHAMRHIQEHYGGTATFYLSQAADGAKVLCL
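Compounds were pin-transferred into ATP buffer (35 uM final), then GALK plus galactose (5 nM, 100 uM final) was added. After 1 h at room temperature, Kinase-Glo Plus was added and luminescence read after 10 min.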
miR-21 reporter: qHTS Assay for Modulators of miRNAs and/orActivators of miR-21; HeLa miR-21 FLuc reporter, luciferase, 48 h; Potency, µM (series often up to 38.3 µM), for the others: top-dose activity change, positive = activation, hits mostly activators; 340,000 tested, under 10 active; AID 2288, 2010;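 further: % of control where 0% means no effect; miR-21 action dims this reporter so a rising signal means less miR-21 action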
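HeLa cells stably expressing CMV-driven firefly luciferase with a downstream miR-21 binding sequence, endogenously expressing miR-21, were treated with titrations (up to about 40uM final) for 48 hours at 37 degree Celsius. Luciferase luminescence was read after lysis.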
B2AR arrestin: qHTS assay of beta-arrestin-biased ligands of beta2-adrenergic receptor; actives 0.02% (n = 330,000); beta-arrestin recruitment to beta2AR, cell-based reporter; Potency, µM (series often up to 46.1 µM), without a hit: at the highest dose activation, actives largely listed as activators; Beta-2 adrenergic receptor (Homo sapiens), P07550; AID 492947, 2010;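 further: potency means the concentration at half of the fitted maximal effect; 0% = DMSO controls and full agonism = EC100 isoproterenol or metaproterenol; nearly all actives have a fitted effect of over 65% in size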
Giardia kill: Small Molecules that selectively kill Giardia lamblia: qHTS | Giardia lamblia trophozoite viability | activity change, % at 7.66 µM, hits read low | actives 0.15% (n = 340,000); in the data active means activity change below about -80%; inconclusive means between about -30% and that limit;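 further: parasites exposed to compound for two days anaerobically before the ATP read; on the % scale 0 is the no-effect control and ±100 the full control effect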
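Luminescence from cellular ATP indicates surviving trophozoites (100 cells/well) following 48 hrs anaerobic compound treatment at 37 deg C; signal develops 15-30 min at room temperature.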
FBPA coupling cs: qHTS Assay for Inhibitors of Fructose-1,6-bisphosphate Aldolase from Giardia Lamblia: Coupling assay counterscreen; coupling enzyme system counterscreen, AmpLite Red fluorescence; activity change, negative = inhibition, % at 58.2 µM, hits read low; actives 0.67% (n = 290,000); AID 2472, 2010; in the data active means activity change below about -30%; further: on the % scale 0 is the no-effect control and ±100 the full control effect
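Compounds tested against the coupling enzymes alone at 57.5 uM final; readout was AmpLite Red fluorescence (525/598 nm) after 20 min at RT.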
* hit, by the source's call; ? = inconclusive; . = not tested or not shown. Most compounds without a hit are left out; they make up all but 0.92% or so of the library. Unless noted, the call rests on the fitted dose curve; in most records, active means well fitted curve in the direction sought with a large enough effect; inconclusive means small, poorly fitted or top-dose-only effect, or another doubt; inactive means no such curve, though single readings can be large; an effect the other way counts as inactive or inconclusive.

SMILES	uPA surface inh	GALK inh	miR-21 reporter	B2AR arrestin	Giardia kill	FBPA coupling cs
CC(=O)O[C@H]1C2OC(=O)C(C)=C2[C@@H]2OC(=O)[C@]3(CCC4OC41C)OC23 (stereo partly specified)	7.08µM*	.	-2.6%	?	13.7	0.8
Brc1ccc(CNc2nc3ccccc3n2CCN2CCCCC2)cc1	?	9.7%	24.5%	-1.0%	-83.4*	-1.0
CCOC(=O)Cc1cc(C(=O)Nc2ccc(Br)cc2)sc1-c1ccc(C)cc1	.	.	19.1%	.	.	.
CC1Cn2c(C(=O)NCc3ccccc3Cl)cc3cccc(c32)S1 (stereo unspecified)	.	.	11.9%	.	.	.
O=C1c2ccccc2-c2onc3ccc(NCc4ccco4)c1c23	-5.8%	9.3%	15.1%	-0.1%	6.0	-42.8*
Cc1c(C(=O)OCc2ccccc2)[nH]c2c1C(=O)CC(c1ccco1)C2 (stereo unspecified)	1µM*	0.1%	19.3%	0.1%	5.0	4.9
Cc1ccc(-n2c(=O)c3c(c4cc(C)ccc4n3C)n(CC(=O)Nc3cc(C)cc(C)c3)c2=O)cc1	.	.	0.5%	.	.	.
Nc1ccc2c(c1)C(=O)C(=O)c1ccccc1-2	-10.0%	6.31µM*	?	-1.2%	11.7	-0.5
S=C(NC1CCCCC1)N1CCN(c2ncccn2)CC1	-1.2%	0.4%	-5.3%	0.1%	8.1	2.8
O=C(NC(=S)Nc1ccccn1)c1ccccc1	?	-1.6%	-26.1%	?	12.3	-7.7
Cc1noc2ncnc(N3CCN(c4ccccc4F)CC3)c12	.	.	10.6%	.	.	.
CN(C)c1cc(-c2ccccc2)nc(N)n1	10µM*	2.1%	12.4%	0.2%	10.4	2.3
C[C@]12c3[nH]c4ccccc4c3CCN1C(=O)C(CC(=O)NCc1ccco1)C[C@@H]2C(=O)N1CCCCC1 (stereo partly specified)	6.31µM*	.	.	11.3%	4.1	.
C[C@]12c3[nH]c4ccccc4c3CCN1C(=O)C(CC(=O)NCc1ccco1)C[C@@H]2C(=O)N1CCOCC1 (stereo partly specified)	?	.	.	9.5%	1.3	.
CCC(=O)NC(c1cccs1)c1cc(Cl)c2cccnc2c1O (stereo unspecified)	7.08µM*	3.8%	-3.0%	-0.1%	-1.9	5.5
O=C(NC(=S)Nc1ccccn1)c1ccc(-c2ccccc2)cc1	-7.6%	-0.9%	-26.4%	0.8%	-89.9*	.
CCc1ccc(S(=O)(=O)c2c(C(=O)c3ccccc3)cnc3ccc(CC)cc23)cc1	.	.	27.8%	.	.	.
Cc1ccc(C#N)c(SCc2ccccc2F)n1	4.4%	4.7%	-27.5%	0.0%	-7.5	4.5
Cc1ccc(/C=N/NC(=O)c2ccc3ccccc3c2)s1	4.47µM*	-2.7%	-20.6%	-0.9%	24.9	-0.9
O=C(N/N=C/c1ccc(N2CCOCC2)o1)c1cccc([N+](=O)[O-])c1	0.8%	.	-0.1%	-3.3%	5.3	-43.9*
COc1cc(Nc2nc(SCc3ccccc3Cl)nc3ccccc23)cc(OC)c1	.	.	13.2%	.	.	.
CCN1CCOC(=O)C1CC(=O)Nc1ccc(Br)cc1 (stereo unspecified)	.	.	-33.6%	.	.	.
CCCCC#CC1C=CC(OC(C)=O)C(COC(C)=O)O1 (stereo unspecified)	.	.	.	.	.	0.3
O=C(O)c1ccc(N=Cc2c(O)ccc3oc4c(c23)CCCC4)cc1	1.8%	-2.9%	17.2%	0.4%	-2.9	-0.1
Cn1c(SCC(=O)N/N=C/c2cccs2)nc2ccccc21	.	-0.7%	-14.4%	-0.1%	5.9	-15.9
SMILES	uPA surface inh	GALK inh	miR-21 reporter	B2AR arrestin	Giardia kill	FBPA coupling cs
c1ccc(Cc2nnc3n2N=C(c2ccccc2)CS3)cc1	-3.0%	0.4%	-20.7%	-0.4%	-1.7	-54.4*
O=S(=O)(c1ccc2nc(-c3ccco3)c(-c3ccco3)nc2c1)N1CCOCC1	2.1%	3.5%	7.8%	-0.9%	-7.1	-44.7*
O=C(Nc1ccc2c(c1)OCO2)NC1(C(F)(F)F)Oc2ccccc2O1	-10.7%	3.2%	-26.9%	0.0%	7.4	-20.8
CN(C)c1cc(-c2ccccc2)nc(-c2ccccc2)n1	2.5%	-2.8%	-3.6%	-2.4%	-1.8	0.7
O=C(N/N=C/c1ccc(N2CCCCC2)o1)c1ccccc1	-13.6%	2.8%	-14.9%	-1.2%	-11.9	-21.1
Cc1ccc2nc(CSc3nc(C)ccc3C#N)[nH]c2c1	.	-0.8%	-0.5%	-1.3%	-88.3*	-9.2
CCC(=O)NC(c1cc(Cl)c2cccnc2c1O)C1CC1 (stereo unspecified)	12.6µM*	.	.	?	-14.1	.
COC(=O)c1[nH]c2c(c1C)C(=O)CC(c1cc(OC)ccc1OC)C2 (stereo unspecified)	5.62µM*	0.2%	12.8%	-0.6%	-8.0	1.4
Nc1ccc2c(c1)C(=O)c1ccccc1-2	-0.9%	.	.	.	16.0	.
CC1=NN(C(N)=S)C(=O)C1N=Nc1ccccc1O (stereo unspecified)	-3.5%	4.1%	-13.8%	0.3%	10.2	1.2
O=c1c2ccccc2nc(/C=C/c2ccc([N+](=O)[O-])o2)n1CCCO	-2.7%	3.1%	?	5.6%	-87.6*	-0.1
C=CCn1c(O)c(CN2CCCCC2)c(C)c(C#N)c1=O	1.6%	3.1%	2.1%	-1.1%	1.5	-32.6*
COc1ccc(C2c3cc(OC)c(OC)cc3CC(=O)N2c2ccc(C)cc2)cc1 (stereo unspecified)	.	.	16.0%	.	.	.
Cc1cc2nc(N3C(=O)CNC3=S)sc2cc1C	-14.8%	2.0%	-3.0%	0.0%	?	-0.2
O=C(NC1CCCCCCC1)c1ccccc1-c1ccccc1	3.2%	.	1.1%	-0.6%	-16.6	-35.8*
COc1ccc(-n2sc3ccc(F)cc3c2=O)cc1	10µM*	.	.	-0.6%	-18.2	.
Oc1ccccc1N=Cc1c(O)ccc2oc3c(c12)CCCC3	4.47µM*	-4.4%	2.7%	0.4%	13.8	-4.2
Cc1ccccc1Cn1c(=O)n(CC2CCC(C(=O)N3CCC(C)CC3)CC2)c(=O)c2sccc21 (stereo unspecified)	.	.	19.7%	.	.	.
COc1cc(O)c(C(=O)/C=C/c2ccccc2)c(OC)c1	8.91µM*	1.9%	10.8%	0.1%	-12.6	-1.0
Cc1ncc([N+](=O)[O-])n1CCOC(=O)NC(NCc1ccccc1)C(Cl)(Cl)Cl (stereo unspecified)	-0.3%	4.4%	1.2%	0.3%	?	1.0
CCOC(=O)c1[nH]c2c(c1C)C(=O)CC(c1ccco1)C2 (stereo unspecified)	?	-0.4%	21.2%	-0.3%	-13.1	-1.6
CCCOc1cccc(C2c3c(oc4ccccc4c3=O)C(=O)N2c2nncs2)c1 (stereo unspecified)	.	.	-1.1%	.	.	.

Assay outcomes (PubChem)
